Consider 13 molecules from PubChem BioAssay (NCATS).

Where “and” joins values, the source holds several entries; their conditions need not be identical. Equal entries are not always repeated. Results filed as inconclusive are left out. Unmarked numbers belong to inactive results. Calls of active or inactive are those of the source. Calls follow the shape of the dose curve; as a rule, active = well fitted inhibition curve with a large enough effect; inconclusive = small, poorly fitted or top-dose-only effect; inactive = no such curve, though single readings can be large or run the other way.
% is scaled to controls: 0 for no effect and ±100 for the full control effect; potency is read from the fitted curve at half-maximal effect.

Cytochrome P450 2C19 (Homo sapiens), sequence (P33261 whole entry, looked up): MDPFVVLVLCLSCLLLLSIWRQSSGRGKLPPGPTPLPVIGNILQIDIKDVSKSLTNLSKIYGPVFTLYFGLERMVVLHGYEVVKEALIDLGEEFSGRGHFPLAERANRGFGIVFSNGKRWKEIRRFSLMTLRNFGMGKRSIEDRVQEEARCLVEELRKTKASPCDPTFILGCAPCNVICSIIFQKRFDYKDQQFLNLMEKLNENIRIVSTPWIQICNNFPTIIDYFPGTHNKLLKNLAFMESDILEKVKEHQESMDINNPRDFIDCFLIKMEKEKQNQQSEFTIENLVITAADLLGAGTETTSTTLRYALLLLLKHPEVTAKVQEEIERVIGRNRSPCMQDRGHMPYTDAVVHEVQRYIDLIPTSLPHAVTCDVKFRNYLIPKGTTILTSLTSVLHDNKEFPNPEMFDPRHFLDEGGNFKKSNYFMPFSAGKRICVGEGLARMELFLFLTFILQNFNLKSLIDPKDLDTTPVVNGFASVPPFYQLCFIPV

The experiment has as its target Cytochrome P450 2C19 (Homo sapiens) (UniProt P33261). The experiment in a line: qHTS Assay for Inhibitors and Substrates of Cytochrome P450 2C19 (AID 899). Also: nearly all actives have a fitted effect of over 60% in size. The conditions noted are these: recombinant CYP2C19, luciferin-H EGE luminescence; series mostly up to 57.1 µM; activity, negative = inhibition: at the top concentration. As for the experimental part:
NIH Molecular Libraries Screening Centers Network [MLSCN]
NIH Chemical Genomics Center [NCGC]
The P450 gene superfamily is involved in the metabolism and clearance of xenobiotics. This assay used human CYP2C19 to measure the hydroxylation of ethylene glycol ester of 6' deoxyluciferin (Luciferin-H EGE; […]) to luciferin. The luciferin is then measured by luminescence after the addition of a luciferase detection reagent. Luciferin-H EGE concentration in the assay was equal to its KM for CYP2C19. Inhibitors and some substrates limit the production of luciferin, and decrease measured luminescence.
NCGC Assay Protocol Summary:
Two uL of enzyme and substrate mix (final concentrations: 5nM CYP2C19, 10uM Luciferin-H EGE, 50mM KPO4) were dispensed into a white, solid bottom 1536-well microtiter plate. 23nL of compound was transferred by a pin tool. The plate was incubated at 37C for 10 min. Two uL of an NADPH regeneration solution (Promega supplied reagent) was dispensed and the reaction was allowed to continue for 60 min at 37C. Then the reaction was stopped by reconstituted luciferin detection buffer. After another 20 min of incubation the plate was read on the ViewLux (Perkin Elmer) at 60 sec exposure and 2x2 binning. This protocol was carried out with Promega-Glo reagents and further information can be found at http://www.promega.com/tbs/tb325/tb325.pdf. Data were normalized to the to AC100 inhibition (57uM ketoconazole).
Keywords: P450, CYP2C19, Luciferase, MLSMR, MLSCN, NIH Roadmap, qHTS, NCGC
(In general: Quantitative high-throughput screening tests each substance at several concentrations.)
For the molecule `Cc1oncc1C(=O)Nc1ccc(C(F)(F)F)cc1`, the “activity, negative = inhibition” value was -25.2%.

For the molecule `NNCCc1ccccc1`, the Potency is 794 nM (active) and 316 nM (active). Consider `N=c1nc(N2CCCCC2)cc(N)n1O`, for which the “activity, negative = inhibition” value was 30.8%.

With `CC(C)(Sc1ccc(CCN(CCCCC2CCCCC2)C(=O)NC2CCCCC2)cc1)C(=O)O`, the “activity, negative = inhibition” value was 37.2%. With `NC(=O)c1cnccn1`, the “activity, negative = inhibition” value is 10.6%. The same measure, in the same setting: as for `O=c1[nH]cnc2[nH]ncc12`, the figure is -10.3%. For `Cc1ccc2c(c1)C(=O)[C@@]1(O)CCN(c3ccccc3)C1=N2`, the Potency was 7.94 µM (active). `CC(=O)Oc1ccccc1C(=O)O`: the “activity, negative = inhibition” value was 5.01%.

With `Nc1ccc(S(=O)(=O)Nc2ccnn2-c2ccccc2)cc1`, the “activity, negative = inhibition” value is 72.5%. On the same count and under the same terms, the value for `CCOC(=O)C1=C[C@@]2(CC)CCCN3CCc4c(n1c1ccccc41)[C@H]32` was -39.9%; that for `C1COC(NC(C2CC2)C2CC2)=N1` was -36.4%; that for `O=C1CCc2cc(OCCCCc3nnnn3C3CCCCC3)ccc2N1` was 22.6%.

As for `Clc1cccc(Cl)c1NC1=NCCN1`, the Potency is 5.01 µM (active).
